# Results filed as inconclusive are left out. Where a call stands in place of a potency, no number is given. Values without a mark were called inactive. Calls of active or inactive are those of the source. Unless noted, the call rests on the fitted dose curve. Positions of bridges follow the written chain, without caps; N, C: chain ends. Non-standard residues stand in square brackets, D forms with d. Residues, ends and D or L forms follow the SMILES beside them. hArg = N=C(N)NCCCC[C@H](N)C(=O)O; Mpa = O=C(O)CCS
# What was measured:
# [1] = qHTS assay to identify small molecule antagonists of the estrogen receptor beta (ER-beta) signaling pathway - cell viability counter screen (AID 1259382; active means well fitted curve in the direction sought with a large enough effect in the repeat runs; an effect the other way counts as inactive or inconclusive;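 further: HEK293T cells carrying ER-beta-UAS-bla reporter stimulated with estradiol; series mostly up to about 92 µM; nearly all actives have a fitted effect of over 55% in size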)
# Method in brief: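 Cytotoxicity counter screen multiplexed with the beta-lactamase antagonist assay: GripTite HEK293T ER-beta-bla cells were treated 16 hr with test chemicals in the presence of 1nM 17-beta-estradiol, and viability was measured by CellTiter-Glo.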
# [2] = qHTS assay to identify small molecule agonists or antagonists of the thyroid stimulating hormone receptor (TSHR) signaling pathway - wild type cell line counter screen (AID 1259384)
# Method in brief: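 Wild-type HEK293 cells were plated 18 h at 37 C/5% CO2, pin-dosed with compound plus Ro20-1724 medium, held 30 min at room temperature, then given cAMP-d2 and anti-cAMP-cryptate; fluorescence was read after 1 h. Fifteen concentrations, triplicate.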
# [3] = target: Thyrotropin receptor (Homo sapiens) (UniProt P16473); test: qHTS assay to identify small molecule antagonists of the thyroid stimulating hormone receptor (TSHR) signaling pathway (AID 1259385); further: nearly all actives have a fitted effect of over 20% in size
# Method in brief: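 TSHR-HEK293 cells were plated and held 18 h at 37C/5% CO2, then given compound plus Ro20-1724 and stimulated with TSH at 1.5 ng/mL final. After 30 min at room temperature, cAMP was detected with cAMP-d2/anti-cAMP-cryptate (1 h) by fluorescence.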
# [4] = target: Progesterone receptor (Homo sapiens) (UniProt P06401); test: qHTS assay to identify small molecule agonists of the progesterone receptor (PR) signaling pathway (AID 1346784); further: nearly all actives have a fitted effect of over 30% in size
# Method in brief: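 HEK 293T PR-UAS-bla reporter cells, 2% charcoal-stripped FBS; 6 hr settle at 37C/5% CO2, compound (DMSO) 16 hr, LiveBLAzer B/G FRET substrate 2 hr RT, fluorescence intensity read.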
# [5] = target: Progesterone receptor (Homo sapiens) (UniProt P06401); test: qHTS assay to identify small molecule antagonists of the progesterone receptor (PR) signaling pathway (AID 1346795; active means well fitted inhibition curve with a large enough effect in the signal ratio in the repeat runs, not every such curve was filed as active; the % refers to the signal ratio; further: potency means the concentration at half of the fitted maximal effect)
# Method in brief: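 Beta-lactamase reporter, HEK293T PR-UAS-bla line; 2% charcoal-stripped FBS; 6 hr pre-incubation, 37C/5% CO2. Compound + R5020 1 nM final, 16 hr. LiveBLAzer B/G FRET substrate, 2 hr RT; fluorescence intensity read.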
# [6] = qHTS assay to identify small molecule antagonists of the progesterone receptor (PR) signaling pathway - cell viability counter screen (AID 1346798; active means well fitted curve in the direction sought with a large enough effect in the repeat runs; an effect the other way counts as inactive or inconclusive; further: series mostly up to about 92 µM; nearly all actives have a fitted effect of over 50% in size)
# Method in brief: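 Luminescence readout (CellTiter-Glo, 30 min, RT) of viability in PR-UAS-bla HEK293T cells exposed to compound and R5020 agonist for 16 hr at 37C, 5% CO2; run in the same wells as the beta-lactamase reporter read.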
# [7] = qHTS assay to identify small molecule agonists of the progesterone receptor (PR) signaling pathway - cell viability counter screen (AID 1346799); further: nearly all actives have a fitted effect of over 45% in size
# Method in brief: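 HEK293T PR-UAS-bla, 3,000 cells/well, 2% charcoal-stripped FBS; 6 h settle, compound 16 h at 37C/5% CO2; LiveBLAzer 2 h RT, then CellTiter-Glo 30 min RT, luminescence read.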
# [8] = qHTS assay to identify small molecule agonists of the estrogen receptor alpha (ER-alpha) signaling pathway in the presence of an antagonist - cell viability counter screen (AID 1259386; active means well fitted curve in the direction sought with a large enough effect in the repeat runs; an effect the other way counts as inactive or inconclusive;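 further: series mostly up to about 92 µM; cells exposed to compounds for 22 h at 37 °C before the viability read; nearly all actives have a fitted effect of over 30% in size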)
# Method in brief: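 Cytotoxicity was measured in parallel with the ERE-luciferase agonist screen, in the same wells. The cells were VM7Luc4E2, which endogenously express ER-alpha, and treatment was with compounds plus 10.0nM ICI-182,780 for 22hr.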
# Sequence of Progesterone receptor (Homo sapiens) (P06401 whole entry, looked up): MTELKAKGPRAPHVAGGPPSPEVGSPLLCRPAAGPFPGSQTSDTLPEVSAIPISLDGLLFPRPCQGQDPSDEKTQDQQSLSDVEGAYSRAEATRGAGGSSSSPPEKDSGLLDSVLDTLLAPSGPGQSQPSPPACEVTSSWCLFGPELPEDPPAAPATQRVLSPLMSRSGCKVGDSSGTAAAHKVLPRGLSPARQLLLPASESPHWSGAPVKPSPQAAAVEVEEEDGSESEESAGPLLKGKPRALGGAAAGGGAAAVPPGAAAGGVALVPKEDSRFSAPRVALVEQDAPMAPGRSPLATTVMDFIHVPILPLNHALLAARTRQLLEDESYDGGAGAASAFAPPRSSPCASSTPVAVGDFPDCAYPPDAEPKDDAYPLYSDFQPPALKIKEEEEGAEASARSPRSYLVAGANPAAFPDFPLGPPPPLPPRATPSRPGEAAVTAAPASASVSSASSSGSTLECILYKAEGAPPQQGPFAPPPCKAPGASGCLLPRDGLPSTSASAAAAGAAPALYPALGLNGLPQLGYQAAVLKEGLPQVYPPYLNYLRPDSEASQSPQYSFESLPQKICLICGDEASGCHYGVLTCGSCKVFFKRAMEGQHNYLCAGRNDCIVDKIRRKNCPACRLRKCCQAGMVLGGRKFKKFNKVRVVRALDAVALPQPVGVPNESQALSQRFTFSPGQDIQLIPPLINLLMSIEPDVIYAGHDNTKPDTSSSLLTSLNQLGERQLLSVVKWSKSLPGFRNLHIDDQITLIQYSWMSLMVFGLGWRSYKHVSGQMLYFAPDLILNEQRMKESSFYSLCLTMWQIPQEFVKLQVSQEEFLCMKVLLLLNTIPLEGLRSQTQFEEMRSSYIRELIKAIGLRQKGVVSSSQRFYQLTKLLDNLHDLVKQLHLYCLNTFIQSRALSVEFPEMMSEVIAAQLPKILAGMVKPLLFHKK
# Sequence of Thyrotropin receptor (Homo sapiens) (P16473 whole entry, looked up): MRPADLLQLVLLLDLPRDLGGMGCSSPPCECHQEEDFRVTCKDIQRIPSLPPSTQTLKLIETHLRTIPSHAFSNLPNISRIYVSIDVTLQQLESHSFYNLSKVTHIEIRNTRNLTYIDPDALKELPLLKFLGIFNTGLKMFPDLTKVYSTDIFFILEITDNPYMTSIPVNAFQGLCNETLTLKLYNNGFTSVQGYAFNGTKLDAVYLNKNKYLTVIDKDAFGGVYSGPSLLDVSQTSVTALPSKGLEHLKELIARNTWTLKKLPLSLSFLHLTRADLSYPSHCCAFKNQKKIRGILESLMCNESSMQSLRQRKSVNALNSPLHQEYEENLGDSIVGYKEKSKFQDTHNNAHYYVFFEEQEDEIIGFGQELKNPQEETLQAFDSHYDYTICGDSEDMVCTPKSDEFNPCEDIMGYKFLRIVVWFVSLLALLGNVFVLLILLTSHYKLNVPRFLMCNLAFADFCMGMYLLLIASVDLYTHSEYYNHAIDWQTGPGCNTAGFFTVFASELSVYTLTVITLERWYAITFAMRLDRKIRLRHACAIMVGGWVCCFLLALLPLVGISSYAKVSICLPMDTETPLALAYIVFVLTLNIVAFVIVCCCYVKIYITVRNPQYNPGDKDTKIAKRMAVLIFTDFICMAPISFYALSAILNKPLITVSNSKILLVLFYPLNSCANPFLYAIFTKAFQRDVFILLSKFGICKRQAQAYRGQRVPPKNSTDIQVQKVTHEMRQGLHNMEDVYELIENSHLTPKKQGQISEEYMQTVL
smiles,measurement,setting,value
ONc1ccccc1,outcome,[1],inactive
same,outcome,[2],inactive
same,outcome,[3],inactive
same,Potency,[4],inactive
same,Potency,[5],inactive
same,outcome,[6],inactive
same,outcome,[7],inactive
COS(=O)(=O)O,outcome,[1],inactive
same,outcome,[2],inactive
same,outcome,[3],inactive
same,outcome,[8],inactive
same,Potency,[4],inactive
same,Potency,[5],inactive
same,outcome,[6],inactive
same,outcome,[7],inactive
CC(=O)OC(C)=O,outcome,[1],inactive
same,outcome,[2],inactive
same,outcome,[3],inactive
same,outcome,[8],inactive
same,Potency,[4],inactive
same,Potency,[5],inactive
same,outcome,[6],inactive
same,outcome,[7],inactive
c1ccc2c(CC3=NCCN3)cccc2c1,outcome,[1],inactive
same,outcome,[2],inactive
same,outcome,[8],inactive
same,Potency,[4],inactive
same,Potency,[5],inactive
same,outcome,[6],inactive
same,outcome,[7],inactive
NC(=O)[C@@H]1CSSCCC(=O)N[C@@H](CCCCN=C(N)N)C(=O)NCC(=O)N[C@@H](CC(=O)O)C(=O)N[C@@H](Cc2c[nH]c3ccccc23)C(=O)N2CCC[C@H]2C(=O)N1 ([Mpa][hArg]GDWPC-NH2; disulfide 1-7),outcome,[1],inactive
same,outcome,[2],inactive
same,outcome,[3],inactive
same,outcome,[8],inactive
same,Potency,[4],inactive
same,Potency,[5],inactive
same,outcome,[6],inactive
same,outcome,[7],inactive
OCC1(CO)COCOC1,outcome,[1],inactive
same,outcome,[2],inactive
same,outcome,[3],inactive
same,outcome,[8],inactive
same,Potency,[4],inactive
same,outcome,[6],inactive
Cc1ccc(C(C)NC(=O)[C@@H](NC(=O)OC(C)C)C(C)C)cc1 (some centres undefined),outcome,[1],inactive
same,outcome,[2],inactive
same,outcome,[3],inactive
same,outcome,[8],inactive
same,Potency,[4],inactive
same,Potency,[5],inactive
same,outcome,[6],inactive
same,outcome,[7],inactive
O=[N+]([O-])c1c(Cl)cc(Cl)cc1Cl,outcome,[1],inactive
same,outcome,[2],inactive
same,Potency,[4],inactive
same,Potency,[5],inactive
same,outcome,[6],inactive
same,outcome,[7],inactive
CCCC(=O)OCCC(C)CCC=C(C)C (centres undefined),outcome,[1],inactive
same,outcome,[2],inactive
same,outcome,[3],inactive
same,outcome,[8],inactive
same,Potency,[4],inactive
same,Potency,[5],inactive
same,outcome,[6],inactive
same,outcome,[7],inactive
Cn1c(=O)c2c(ncn2CCO)n(C)c1=O,outcome,[1],inactive
same,outcome,[2],inactive
same,outcome,[3],inactive
same,Potency,[4],inactive
same,Potency,[5],inactive
same,outcome,[6],inactive
same,outcome,[7],inactive
CC(C)=CCC/C(C)=C/COC=O,outcome,[1],inactive
same,outcome,[2],inactive
same,outcome,[3],inactive
same,outcome,[8],inactive
same,Potency,[4],inactive
same,Potency,[5],inactive
same,outcome,[6],inactive
same,outcome,[7],inactive
C=C(C)C1CC=C(C)C(=O)C1 (centres undefined),outcome,[1],inactive
same,outcome,[2],inactive
same,outcome,[3],inactive
same,outcome,[8],inactive
same,Potency,[4],inactive
same,outcome,[6],inactive
same,outcome,[7],inactive
O=Cc1ccccc1Cl,outcome,[1],inactive
same,outcome,[8],inactive
same,Potency,[4],inactive
same,Potency,[5],inactive
same,outcome,[6],inactive
same,outcome,[7],inactive
O=S(=O)(O)c1ccc2c(N=Nc3ccc(S(=O)(=O)O)c4ccccc34)c(O)c(S(=O)(=O)O)cc2c1,"activity change, negative = cytotoxicity",[1],-3.29% [at 8.39 µM]
same,cAMP activity change,[2],-0.796% [at 8.39 µM]
same,"activity change, negative = inhibition",[3],-3.96% [at 8.39 µM]
same,activation,[4],2.07% [at 8.39 µM]
same,"activity change, negative = inhibition",[5],-1.68% [at 8.39 µM]
same,"activity change, negative = cytotoxicity",[6],12.1% [at 8.39 µM]
same,"activity change, negative = cytotoxicity",[7],18.6% [at 8.39 µM]
CO[Si](CCCn1c(=O)n(CCC[Si](OC)(OC)OC)c(=O)n(CCC[Si](OC)(OC)OC)c1=O)(OC)OC,outcome,[1],inactive
same,outcome,[2],inactive
same,outcome,[3],inactive
same,outcome,[8],inactive
same,Potency,[4],inactive
same,Potency,[5],inactive
same,outcome,[6],inactive
same,outcome,[7],inactive
NCc1ccc(S(N)(=O)=O)cc1,outcome,[1],inactive
same,outcome,[2],inactive
same,outcome,[3],inactive
same,outcome,[8],inactive
same,Potency,[4],inactive
same,Potency,[5],inactive
same,outcome,[6],inactive
same,outcome,[7],inactive
CCCCCCCCCCCCCBr,outcome,[1],inactive
same,outcome,[8],inactive
same,Potency,[5],inactive
same,outcome,[6],inactive
same,outcome,[7],inactive
C=Cc1ccc(C(C)(C)C)cc1,outcome,[1],inactive
same,outcome,[2],inactive
same,outcome,[3],inactive
same,Potency,[4],inactive
same,Potency,[5],inactive
same,outcome,[6],inactive
same,outcome,[7],inactive
O=NN(CCCl)C(=O)NC1CCCCC1,outcome,[1],inactive
same,outcome,[2],inactive
same,Potency,[4],inactive
same,Potency,[5],inactive
same,outcome,[6],inactive
same,outcome,[7],inactive
C=CC(=O)CCCCC,outcome,[1],inactive
same,outcome,[2],inactive
same,outcome,[3],inactive
same,outcome,[8],inactive
same,Potency,[4],inactive
same,Potency,[5],inactive
same,outcome,[6],inactive
same,outcome,[7],inactive
Cc1cccc(Cl)c1,outcome,[1],inactive
same,outcome,[2],inactive
same,outcome,[3],inactive
same,Potency,[4],inactive
same,Potency,[5],inactive
same,outcome,[7],inactive
c1ccc(B(c2ccccc2)c2ccccc2)cc1,outcome,[1],inactive
same,outcome,[8],inactive
same,Potency,[4],inactive
same,Potency,[5],54.4 µM (active)
same,outcome,[6],inactive
same,outcome,[7],inactive
COc1c2occc2c(OC)c2c(=O)cc(C)oc12,outcome,[1],inactive
same,outcome,[2],inactive
same,outcome,[3],inactive
same,outcome,[8],inactive
same,Potency,[4],inactive
same,Potency,[5],inactive
same,outcome,[6],inactive
same,outcome,[7],inactive
CC(N)CCCC(C)(C)O (centres undefined),outcome,[1],inactive
same,outcome,[2],inactive
same,outcome,[3],inactive
same,Potency,[4],inactive
same,Potency,[5],inactive
same,outcome,[7],inactive
CC(O)COC(C)(C)C (centres undefined),outcome,[1],inactive
same,outcome,[2],inactive
same,outcome,[3],inactive
same,outcome,[8],inactive
same,Potency,[4],inactive
same,Potency,[5],inactive
same,outcome,[6],inactive
same,outcome,[7],inactive
C/C=C(\C)C(=O)OCCc1ccccc1,outcome,[1],inactive
same,Potency,[4],inactive
same,Potency,[5],inactive
same,outcome,[6],inactive
same,outcome,[7],inactive
N[C@@H](Cc1ccc(O)cc1)C(=O)O,"activity change, negative = cytotoxicity",[1],2.66% [at 8.39 µM]
same,cAMP activity change,[2],6.84% [at 8.39 µM]
same,"activity change, negative = inhibition",[3],3.38% [at 8.39 µM]
same,activation,[4],-2.73% [at 8.39 µM]
same,"activity change, negative = inhibition",[5],7.58% [at 8.39 µM]
same,"activity change, negative = cytotoxicity",[6],-4.23% [at 8.39 µM]
same,"activity change, negative = cytotoxicity",[7],-21.8% [at 8.39 µM]
